Assay outcomes (PubChem BioAssay)
nsP2pro primary = blocks chikungunya virus nsP2 protease peptide cleavage | Q8JUX6 | FRET peptide cleavage, nsP2pro, fluorescence 1 h | Potency, µM (series often up to 24.9 µM), without a hit: at the highest dose activity change, negative = inhibition, hits mostly inhibitors | hit rate 1.1% among 31,000; further: nearly all actives have a fitted effect of over 60% in size
Target sequence (Q8JUX6 whole entry, looked up): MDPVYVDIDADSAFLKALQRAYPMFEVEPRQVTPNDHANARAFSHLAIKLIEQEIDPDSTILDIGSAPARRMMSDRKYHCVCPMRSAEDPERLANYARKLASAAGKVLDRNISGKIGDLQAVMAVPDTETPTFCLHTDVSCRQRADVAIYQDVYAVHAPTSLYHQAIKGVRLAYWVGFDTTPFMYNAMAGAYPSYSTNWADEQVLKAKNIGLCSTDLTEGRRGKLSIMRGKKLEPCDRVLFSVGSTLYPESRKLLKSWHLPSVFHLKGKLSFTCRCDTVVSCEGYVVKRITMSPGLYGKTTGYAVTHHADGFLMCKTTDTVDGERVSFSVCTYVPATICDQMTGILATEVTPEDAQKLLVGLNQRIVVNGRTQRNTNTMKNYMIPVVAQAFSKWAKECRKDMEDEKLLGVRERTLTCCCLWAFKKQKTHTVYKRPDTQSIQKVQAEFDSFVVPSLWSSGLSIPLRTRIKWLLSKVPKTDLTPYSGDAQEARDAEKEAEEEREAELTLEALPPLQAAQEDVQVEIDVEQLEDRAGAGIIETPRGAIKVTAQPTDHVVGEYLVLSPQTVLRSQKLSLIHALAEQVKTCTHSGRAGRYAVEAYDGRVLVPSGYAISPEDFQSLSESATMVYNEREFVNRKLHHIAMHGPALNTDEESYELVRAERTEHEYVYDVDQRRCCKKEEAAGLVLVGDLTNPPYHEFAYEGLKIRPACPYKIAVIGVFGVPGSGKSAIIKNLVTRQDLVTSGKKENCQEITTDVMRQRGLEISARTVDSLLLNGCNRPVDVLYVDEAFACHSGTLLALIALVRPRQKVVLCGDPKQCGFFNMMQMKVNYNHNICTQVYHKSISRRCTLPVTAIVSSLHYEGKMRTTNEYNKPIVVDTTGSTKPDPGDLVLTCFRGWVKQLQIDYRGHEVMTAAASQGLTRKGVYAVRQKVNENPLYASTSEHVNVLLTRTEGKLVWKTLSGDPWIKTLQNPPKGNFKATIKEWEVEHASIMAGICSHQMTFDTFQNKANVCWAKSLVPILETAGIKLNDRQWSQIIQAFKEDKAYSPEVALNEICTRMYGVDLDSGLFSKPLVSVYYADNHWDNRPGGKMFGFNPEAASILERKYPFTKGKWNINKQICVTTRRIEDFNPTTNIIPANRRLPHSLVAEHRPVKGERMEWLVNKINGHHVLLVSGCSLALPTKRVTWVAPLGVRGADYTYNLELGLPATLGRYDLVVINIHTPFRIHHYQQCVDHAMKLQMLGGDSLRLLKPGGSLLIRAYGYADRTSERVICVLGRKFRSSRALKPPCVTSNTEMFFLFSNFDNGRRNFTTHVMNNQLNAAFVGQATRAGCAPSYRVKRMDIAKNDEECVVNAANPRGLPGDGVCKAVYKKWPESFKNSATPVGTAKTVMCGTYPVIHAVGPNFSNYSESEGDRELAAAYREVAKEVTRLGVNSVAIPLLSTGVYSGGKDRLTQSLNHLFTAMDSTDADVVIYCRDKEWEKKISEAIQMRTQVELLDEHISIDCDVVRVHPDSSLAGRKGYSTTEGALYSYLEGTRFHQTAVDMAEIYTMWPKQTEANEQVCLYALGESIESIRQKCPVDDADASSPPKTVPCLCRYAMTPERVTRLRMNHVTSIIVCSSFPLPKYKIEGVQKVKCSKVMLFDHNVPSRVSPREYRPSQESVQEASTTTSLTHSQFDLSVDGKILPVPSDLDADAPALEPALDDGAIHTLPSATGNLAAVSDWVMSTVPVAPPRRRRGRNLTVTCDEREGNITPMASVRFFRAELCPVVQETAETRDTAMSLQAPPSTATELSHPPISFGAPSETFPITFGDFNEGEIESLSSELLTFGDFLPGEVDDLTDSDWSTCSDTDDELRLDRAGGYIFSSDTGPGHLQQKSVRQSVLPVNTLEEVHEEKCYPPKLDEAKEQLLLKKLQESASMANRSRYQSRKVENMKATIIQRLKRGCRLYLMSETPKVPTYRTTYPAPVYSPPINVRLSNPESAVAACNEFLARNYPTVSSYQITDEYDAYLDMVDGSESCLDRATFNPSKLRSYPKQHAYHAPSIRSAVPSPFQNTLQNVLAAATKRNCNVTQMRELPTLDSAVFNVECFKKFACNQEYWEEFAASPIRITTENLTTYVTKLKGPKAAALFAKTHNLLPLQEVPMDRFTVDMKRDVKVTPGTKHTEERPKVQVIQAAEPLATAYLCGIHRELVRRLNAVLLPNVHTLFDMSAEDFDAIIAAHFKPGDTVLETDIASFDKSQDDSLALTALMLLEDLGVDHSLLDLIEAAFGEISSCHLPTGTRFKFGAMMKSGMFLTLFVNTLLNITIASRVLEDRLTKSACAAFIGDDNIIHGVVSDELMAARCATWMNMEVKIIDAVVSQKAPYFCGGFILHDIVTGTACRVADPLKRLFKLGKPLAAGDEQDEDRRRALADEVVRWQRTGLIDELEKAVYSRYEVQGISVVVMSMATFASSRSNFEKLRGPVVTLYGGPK
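Enzyme 150 nM, substrate 2.5 uM (both final); Tris-HCl 10 mM pH 8.0 + 0.01% Tween 20; cpd up to 25 uM, 7 pts; 15 min preinc., 1 h RT; fluorescence ex 525/em 598.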
CHIKV nsP2 cell = cell-based CHIKV nsP2 protease inhibition, secondary. Potency, µM (series often up to 51.1 µM), for the others: at the top dose activity change, negative = inhibition, usual class: inhibitors. hit rate 10% among 450. AID 1964100. cell-based CHIKV nsP2 protease reporter assay. shares compounds with nsP2pro primary; further: nearly all actives have a fitted effect of over 70% in size
CHIKV NSP2 FL = selectivity test for CHIKV nsP2 protease inhibitors: full-length NSP2; shares compounds with nsP2pro primary; Full-length CHIKV NSP2 protease enzymatic counterscreen; Potency, µM (doses to about 50.7 µM), inactives show at the highest dose activity change, negative = inhibition, usual class: inhibitors; hit rate 39% among 410; AID 1964101; further: nearly all actives have a fitted effect of over 65% in size
Furin counterscr = human furin inhibition, counterscreen for nsP2pro inhibitors; shares compounds with nsP2pro primary; Recombinant human furin enzymatic counterscreen, fluorogenic substrate; Potency, µM (series often up to 50.6 µM), for inactives: at the top dose activity change, negative = inhibition, most hits filed as inhibitors; hit rate 6% among 410
NS23 peptide cs = blocks CHIKV nsP2 protease cleavage of endogenous NS2/3 peptide. shares compounds with nsP2pro primary. Purified CHIKV nsP2 protease, endogenous NS2/3 peptide cleavage. Potency, µM (highest dose often 51 µM), without a hit: top-dose activity change, negative = inhibition, usual class: inhibitors. hit rate 34% among 410. AID 1964103; further: nearly all actives have a fitted effect of over 55% in size
Papain counter = selectivity counter-screen for CHIKV nsP2 protease inhibitors: papain; shares compounds with nsP2pro primary; purified papain protease activity, enzymatic inhibition; Potency, µM (titrated, usually from 51 µM), inactives show at the highest dose activity change, negative = inhibition, most hits filed as inhibitors; hit rate 5% among 410
nsP2pro confirm = confirmation of CHIKV nsP2 protease inhibitors; hit rate 43% among 410; shares compounds with nsP2pro primary; CHIKV nsP2 protease enzymatic activity, qHTS; AID 1964105; Potency, µM (doses to about 25.5 µM), without a hit: at the highest dose activity change, negative = inhibition, actives largely listed as inhibitors; further: nearly all actives have a fitted effect of over 75% in size
HCV NS3 4A cs = selectivity counter-screen for CHIKV nsP2 protease inhibitors: HCV NS3/4A; HCV NS3/4A protease biochemical counterscreen; hit rate 20% among 410; Potency, µM (top dose mostly 50.9 µM), usual class: inhibitors; AID 1964106; shares compounds with nsP2pro primary; further: nearly all actives have a fitted effect of over 55% in size
The depositor's hits bear a star; i = inactive; ? = inconclusive; ! = not confirmed by another sample; [ ] = remark or other dose. The full list was thinned out, with hits kept by preference. The call rests on the fitted dose curve. On the % scale 0 is the no-effect control and ±100 the full control effect; potency means the concentration at half of the fitted maximal effect.

SMILES	nsP2pro primary	others
NC(=O)CCNC(=O)C1=C[C@@H](NC(=O)c2cccs2)[C@@H](O)[C@H](O)C1	-1%[39.2 µM]
N#Cc1cc(NC(=O)Nc2nnc(-c3ccncc3)s2)ccc1-c1ccc[nH]1	i
O=C(C1CCOCC1)N1CCC(c2nc(C3CCOCC3)no2)CC1	i
Cc1ccc(C)c(-c2cc(C(=O)N3CCCC3c3nncn3C(C)C)[nH]n2)c1 (stereo not drawn)	i
CC1(C(=O)N2CCCC(CCc3ccc(F)c(F)c3)C2)CC1 (stereo not drawn)	-2%
CN(Cc1ccccc1)C(=O)c1nc(-c2ccc(Cl)cc2)n2c1CCCCC2	-19%
COc1ccc(-n2nc(C(=O)O)c(=O)n(C)c2=O)cc1	-24%
N[C@@H](CO)C(=O)Nc1ccc(Cl)cc1C(=O)c1ccc[nH]1	-4%
Cc1cccc(C(=O)Nc2ccccc2-c2nc(-c3ccccc3)no2)c1	-26%
Cc1ccc(NS(=O)(=O)c2ccc3c(c2)CCCC(=O)N3)cc1C	-1%
Cc1ccc(CNC(=O)c2nc(SCc3ccc(F)cc3)ncc2Cl)cc1	-3%
CCCNC(=O)CCc1ccnc(N2CCCC2)c1	5%
COc1ccc2[nH]cc(CCNC(=O)Nc3ccc(F)cc3)c2c1	9%
CNC(=O)[C@@H]1C[C@H](n2cc(CNS(=O)(=O)c3cc(C)ccc3F)nn2)CN1	3%
CC(C)(C)c1ccc(CN2CC3(COCC2=O)CN(c2cnccn2)C3)cc1	i
O=C(Nc1ccc(=O)n2c1[C@@H]1C[C@@H](CN(C(=O)COc3ccccc3)C1)C2)c1ccccc1	0%
O=C(Nc1ccc2nc(SCC(=O)N3CCc4ccccc43)sc2c1)c1cccc(Cl)c1	-16%
O[C@@H]1C[C@@H](c2nnc3n2CCN(C2CCCCC2)C3)N(Cc2cccnc2)C1	-22%
COC(=O)c1ccc(Cn2nnc3sc4c(c3c2=O)CCCC4)cc1	-22%
CC(Cc1ccc(O)c(O)c1)C(C)Cc1ccc(O)c(O)c1 (stereo not drawn)	9.9µM*	CHIKV nsP2 cell=34%;CHIKV NSP2 FL=29µM*;Furin counterscr=-16%;NS23 peptide cs=21µM*;Papain counter=-16%;nsP2pro confirm=8µM*;HCV NS3 4A cs=i
O=S(=O)(Nc1ccccc1)c1ccc(NCc2cccc(Cl)c2O)cc1	-23%
Cc1nccn1C1(C(=O)O)CCN(Cc2ccc(-c3ccn[nH]3)o2)CC1	-15%
Cc1ccc(S(=O)(=O)c2ncccc2[N+](=O)[O-])cc1	?	CHIKV nsP2 cell=3.7µM*;CHIKV NSP2 FL=?;Furin counterscr=-6%;NS23 peptide cs=9.2µM*;Papain counter=-6%;nsP2pro confirm=8µM*;HCV NS3 4A cs=i
C[N+]1(CC2COC(c3ccccc3)(c3ccccc3)O2)CCCCC1 (stereo not drawn)	-5%[10 µM]
N#CCNC(=O)c1ccc(-c2ccnc(Nc3ccc(N4CCOCC4)cc3)n2)cc1	1%
SMILES	nsP2pro primary	others
Clc1ccc(CN2CCN(c3ncnc4sc5c(c34)CCCC5)CC2)cc1Cl	-21%
O=S(=O)(Nc1cnc2ccccc2c1)c1ccc(NCc2cccc(Cl)c2O)cc1	-4%
COCc1ncc(C)n1C1CCN(C(=O)Cc2cccc(F)c2)CC1	i
N#CNC(=NCCCCCCOc1ccc(Cl)cc1)Nc1ccncc1	24%
[Hg+][c]1ccccc1	0.56µM*	CHIKV nsP2 cell=?;CHIKV NSP2 FL=1µM*;Furin counterscr=1µM*;NS23 peptide cs=3.7µM*;Papain counter=-3%;nsP2pro confirm=0.28µM*;HCV NS3 4A cs=0.23µM*
NCCC(=O)N1CCC2(CC1)CN(C(=O)c1ccc(Cl)cc1)CCO2	7.9µM*	CHIKV nsP2 cell=-11%;CHIKV NSP2 FL=12µM*;Furin counterscr=11%;NS23 peptide cs=18µM*;Papain counter=-2%;nsP2pro confirm=9µM*;HCV NS3 4A cs=2.9µM*
CC(C(=O)O)c1ccc(CC2CCCC2=O)cc1 (stereo not drawn)	-2%
Oc1cc(NCc2ccc(Cl)cc2)cc2cccnc12	3%
CCCCOc1ccc(C(=O)Nc2ccc(F)cc2F)cc1	-8%
NCCCC(=O)N1CCC2(CC1)CN(C(=O)c1ccc(Cl)cc1)CCO2	-18%
Cc1noc([C@@H]2CN(C(=O)c3cc(C4CC4)[nH]n3)C[C@H]2C(N)=O)n1	-14%
Cc1cnc(CCNC(=O)c2n[nH]c3ccccc23)n1C1CCC1	i
Cc1ccc(CSc2nnc(CCNC(=O)OC(C)(C)C)o2)cc1	-18%
COc1ccc(-c2ccc(NC(=O)c3cccs3)cn2)cc1	?	CHIKV nsP2 cell=0%;CHIKV NSP2 FL=?;Furin counterscr=-4%;NS23 peptide cs=-15%;Papain counter=-4%;nsP2pro confirm=-6%;HCV NS3 4A cs=?
Cc1cccc(OCCc2noc(C3CCCN3)n2)c1 (stereo not drawn)	i
Fc1cccc(F)c1-c1nc(-c2ccncc2)no1	-6%
C[C@@H]1CC[C@]2(C)C3(C)CC[C@@]2(OC3=O)[C@@]12C[C@H](c1ccoc1)OC2=O	2.4µM*	CHIKV nsP2 cell=-11%[33.5 µM];CHIKV NSP2 FL=7.2µM*;Furin counterscr=5%[33.5 µM];NS23 peptide cs=?;Papain counter=-9%[33.5 µM];nsP2pro confirm=2.2µM*;HCV NS3 4A cs=1.8µM*
Cc1cccc(CNc2nc(-c3ccccc3C(C)C)ncc2C)c1	i
CNC(=O)c1cccc(-c2cnc(Nc3ccc(Cl)cn3)c3c2CCO3)c1	i
Cc1cc(C(=O)N[C@H]2[C@H](O)[C@H](O)C[C@@H]2c2cccnc2)n(C)n1	-7%[39.2 µM]
Cc1cc(OCCN(C)C)c(C)c2c1CC[C@@H]([C@H](C)C(=O)NCc1cccs1)C2	37%[39.2 µM]
Cn1cccc1-c1noc(C2CCN(C(=O)CCn3cnc4ccccc43)C2)n1 (stereo not drawn)	i
CCOc1ccc(CCNC(=O)c2ccc(-c3nc(CSc4ccccc4)c(C)o3)cc2)cc1	-17%
Clc1ccccc1CSc1nnc(C2CCNCC2)o1	12%
CC1(C)CC(=O)N(CCCCN2CCN(c3ncccn3)CC2)C(=O)C1	-6%
Clc1ncoc1-c1c[nH]c2ccccc12	?	CHIKV nsP2 cell=-13%;CHIKV NSP2 FL=-18%;Furin counterscr=-2%;NS23 peptide cs=-26%;Papain counter=-13%;nsP2pro confirm=-22%;HCV NS3 4A cs=i
NCCCC(N)C(=O)O (stereo not drawn)	3%[10 µM]
O=C1Nc2ccccc2CN(CC2CC2)C12CCNC2 (stereo not drawn)	-7%[39.2 µM]
COC1C(=O)CCC2(CO2)C1(O)C1(C)OC1CC=C(C)C (stereo not drawn)	65%
